PubChem BioAssay (NCI)
The panel holds about 79,000 compounds, 15% with a hit somewhere; the sample as a whole holds those more often. The source made the active and inactive calls. No stated cut-off is given here; in the data, active means growth inhibition above about 70%; inactive means the rest.

Key:
[1] = NCI Yeast Anticancer Drug Screen. Data for the mec2-1 strain (AID 157); settings: S. cerevisiae mec2-1 strain, hits give high values
In short: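 Each compound was tested on mec2-1 yeast, a strain altered in DNA damage repair or cell cycle control. Growth inhibition is reported relative to vehicle.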

[2] = NCI Yeast Anticancer Drug Screen. Data for the rad14 strain (AID 159);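 further: 0% = growth of vehicle-treated control cultures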; settings: S. cerevisiae rad14 strain growth inhibition, hits give high values
In short: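 Compound-treated yeast with a defined DNA-repair lesion; growth inhibition normalised to vehicle-treated cultures.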

[3] = NCI Yeast Anticancer Drug Screen. Data for the sgs1 mgt1 strain (AID 161);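 further: 0% = growth of cultures given vehicle only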; settings: S. cerevisiae sgs1 mgt1 strain, hits give high values
In short: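 Mutant yeast exposed to compound; growth scored against vehicle-only wells.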

[4] = NCI Yeast Anticancer Drug Screen. Data for the CLN2oe strain (AID 163);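 further: 0% = growth of vehicle-only control cultures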; settings: S. cerevisiae CLN2oe strain, hits give high values
In short: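 First, the altered yeast strain was treated with each compound; second, its growth was measured; finally, inhibition was derived by comparison with vehicle controls.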

[5] = NCI Yeast Anticancer Drug Screen. Data for the cln2 rad14 strain (AID 165);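 further: 0% = growth equal to vehicle treated cultures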; settings: S. cerevisiae cln2 rad14 strain, hits give high values
In short: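 Test compounds were added to cln2 rad14 yeast cultures; inhibition of growth was then determined by comparison with vehicle treatment.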

[6] = NCI Yeast Anticancer Drug Screen. Data for the bub3 strain (AID 167); settings: S. cerevisiae bub3 mutant strain, hits give high values
In short: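 Growth of a checkpoint-deficient yeast mutant is measured after compound exposure. Values represent inhibition relative to vehicle.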

[7] = NCI Yeast Anticancer Drug Screen. Data for the wt2 strain (AID 169);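 further: 0% = growth of vehicle-treated yeast cultures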; settings: S. cerevisiae wt2 strain growth inhibition, hits give high values
In short: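 The panel's yeast strains carry defined changes in DNA repair or cell cycle genes. Each strain is grown with compound, and growth loss is scored relative to vehicle.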

[8] = NCI Yeast Anticancer Drug Screen. Data for the mlh1 strain (AID 171);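 further: 0% = growth of vehicle-treated control cultures of the same strain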; settings: S. cerevisiae mlh1 strain growth inhibition, hits give high values
In short: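 Inhibition values reflect reduced yeast growth in the presence of compound, referenced to vehicle controls, using a strain chosen for its alteration in DNA repair or cell cycle control.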

[9] = NCI Yeast Anticancer Drug Screen. Data for the sgs1 strain (AID 173);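 further: 0% = growth of vehicle-only control cultures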; settings: S. cerevisiae sgs1 mutant, hits give high values
In short: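 Vehicle-treated cultures served as reference for growth inhibition of a yeast strain altered in DNA damage repair or cell cycle control after compound exposure.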

[10] = NCI Yeast Anticancer Drug Screen. Data for the mlh1 rad18 strain (AID 175); settings: S. cerevisiae mlh1 rad18 strain growth inhibition, hits give high values
In short: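 Inhibition values reflect reduced growth of mutant yeast versus vehicle-treated controls following compound exposure; the mutations affect DNA damage repair.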

[11] = NCI Yeast Anticancer Drug Screen. Data for the rad18 strain (AID 177); settings: S. cerevisiae rad18 mutant growth inhibition, hits give high values
In short: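 Steps: expose repair-mutant yeast to compound; measure growth; express as inhibition relative to vehicle control.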

[12] = NCI Yeast Anticancer Drug Screen. Data for the rad52 strain (AID 147);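 further: 0% = growth of vehicle-treated control cultures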; settings: S. cerevisiae rad52 mutant growth inhibition, hits give high values
In short: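 Inhibition of yeast growth, referenced to vehicle controls, was the measured output for a strain with defective DNA damage repair.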

[13] = NCI Yeast Anticancer Drug Screen. Data for the wt1 strain (AID 149);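 further: 0% = growth of vehicle-treated wt1 cultures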; settings: S. cerevisiae wt1 strain (SPY 50644) growth inhibition, hits give high values
In short: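 Readout: yeast growth inhibition, normalised to vehicle controls, in the wt1 strain exposed to test compounds.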

[14] = NCI Yeast Anticancer Drug Screen. Data for the rad50EPP+ strain (AID 151);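 further: 0% = growth of vehicle-treated control cultures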; settings: S. cerevisiae rad50 mutant strain, hits give high values
In short: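 Genetically defined yeast (rad50EPP+, DNA damage repair alteration) is grown with compound, and inhibition of growth is expressed relative to vehicle-treated controls.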

[15] = NCI Yeast Anticancer Drug Screen. Data for the rad50 strain (AID 155);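 further: 0% = growth of vehicle-only cultures of the same strain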; settings: S. cerevisiae rad50 strain growth inhibition, hits give high values
In short: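 Compounds were tested on a yeast strain with an engineered DNA damage repair alteration; the reported value is growth inhibition normalised to vehicle treatment.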

[16] = at 5.0 µM (retest, dose inferred, filed as 0.5)
[17] = at 50.0 µM (retest, dose inferred, filed as 5.0)

Measured: growth inhibition

C[C@]12CCC3[C@@H](CC[C@@H]4c5nonc5CC[C@]34C)C1CCC2=O (stereo partly specified)
inactive: [2]; at 1.2 µM 40% | [2]; at 3.7 µM 40% | [2]; at 11.0 µM 55% | [3]; [16] 33% | [3]; [17] 69% | [4]; at 1.2 µM 38% | [4]; at 3.7 µM 41% | [4]; at 11.0 µM 48% | [4]; at 33.0 µM 47% | [4]; at 100.0 µM 51% | [5]; [16] 39% | [5]; [17] 54% | [5]; at 50.0 µM 67.7% | [6]; at 1.2 µM 16% | [6]; at 3.7 µM 19% | [6]; [16] -11% | [6]; at 11.0 µM 38% | [6]; at 33.0 µM 61% | [6]; [17] 59% | [7]; at 1.2 µM 3% | [7]; at 3.7 µM 2% | [7]; at 11.0 µM 32% | [8]; at 1.2 µM 8% | [8]; at 3.7 µM 11% | [8]; at 11.0 µM 29% | [9]; at 1.2 µM 19% | [9]; at 3.7 µM 26% | [9]; at 11.0 µM 66% | [10]; [16] 37% | [10]; [17] 63% | [11]; at 1.2 µM 24% | [11]; at 3.7 µM 22% | [11]; at 11.0 µM 50%
active: [1]; at 100.0 µM 79% | [2]; at 33.0 µM 87% | [2]; at 100.0 µM 90% | [3]; at 50.0 µM 87.6% | [6]; at 50.0 µM 78.2% | [6]; at 100.0 µM 72% | [7]; at 33.0 µM 83% | [7]; at 100.0 µM 83% | [8]; at 33.0 µM 80% | [8]; at 100.0 µM 86% | [9]; at 33.0 µM 92% | [9]; at 100.0 µM 93% | [10]; at 50.0 µM 80.8% | [11]; at 33.0 µM 78% | [11]; at 100.0 µM 83%

CCS(=O)(=O)[O][Sn]([CH2]C)([CH2]C)[O]S(=O)(=O)CC
active: [1]; [17] 85% | [1]; at 50.0 µM 77% | [6]; [17] 72% | [7]; at 100.0 µM 77% | [10]; [17] 87%
inactive: [12]; at 1.2 µM -49% | [12]; at 3.7 µM -43% | [12]; at 11.0 µM -29% | [12]; at 33.0 µM -15% | [12]; at 100.0 µM 50% | [13]; at 1.2 µM -47% | [13]; at 3.7 µM -43% | [13]; at 11.0 µM -39% | [13]; at 33.0 µM -25% | [13]; at 100.0 µM 61% | [14]; at 1.2 µM -47% | [14]; at 3.7 µM -43% | [14]; at 11.0 µM -51% | [14]; at 33.0 µM -33% | [14]; at 100.0 µM -35% | [15]; at 1.2 µM -4% | [15]; at 3.7 µM -19% | [15]; [16] 21% | [15]; at 11.0 µM 2% | [15]; at 33.0 µM -14% | [15]; [17] 68% | [15]; at 50.0 µM 48.5% | [15]; at 100.0 µM 56% | [1]; at 1.2 µM -5% | [1]; at 3.7 µM 3% | [1]; [16] 6% | [1]; at 11.0 µM 3% | [1]; at 33.0 µM 23% | [1]; at 100.0 µM 69% | [2]; at 1.2 µM -2% | [2]; at 3.7 µM 4% | [2]; at 11.0 µM 4% | [2]; at 33.0 µM 10% | [2]; at 100.0 µM 34% | [3]; [16] 15% | [3]; [17] 69% | [3]; at 50.0 µM 42.2% | [4]; at 1.2 µM -18% | [4]; at 3.7 µM -45% | [4]; at 11.0 µM -33% | [4]; at 33.0 µM -35% | [4]; at 100.0 µM 54% | [5]; [16] 2% | [5]; [17] 32% | [5]; at 50.0 µM 67% | [6]; at 1.2 µM -5% | [6]; at 3.7 µM -9% | [6]; [16] 1% | [6]; at 11.0 µM -8% | [6]; at 33.0 µM -1% | [6]; at 50.0 µM 55.7% | [6]; at 100.0 µM 55% | [7]; at 1.2 µM -32% | [7]; at 3.7 µM -21% | [7]; at 11.0 µM -26% | [7]; at 33.0 µM -4% | [8]; at 1.2 µM 1% | [8]; at 3.7 µM 5% | [8]; at 11.0 µM 16% | [8]; at 33.0 µM 28% | [8]; at 100.0 µM 52% | [9]; at 1.2 µM -4% | [9]; at 3.7 µM -9% | [9]; at 11.0 µM -3% | [9]; at 33.0 µM 7% | [9]; at 100.0 µM 51% | [10]; [16] 44% | [10]; at 50.0 µM 59.6% | [11]; at 1.2 µM -29% | [11]; at 3.7 µM -25% | [11]; at 11.0 µM -17% | [11]; at 33.0 µM -16% | [11]; at 100.0 µM 52%
